# This is part of a sample that, as a whole, favours compounds with a hit. Of some 83,000 tested, about 20% had one in any assay.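 Growth was measured after 48 h exposure to one concentration of compound in 96-well plates. Values under 10 count as active.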 Unmarked numbers belong to inactive results. Activity calls are given as the source filed them.
# Key:
# Assay in all cases: NCI-60 one-dose screen, 48 h (100 = growth as untreated, 0 = no growth, -100 = all killed)
# Conditions in all cases: 10 µM unless noted
# NCI-H23 lung = system: NCI-H23 lung
# NCI-H226 lung = system: NCI-H226 lung
# NCI-H322M lung = system: NCI-H322M lung
# HOP-62 NSCLC = system: HOP-62 NSCLC
# NCI-H460 lung = system: NCI-H460 lung
# HOP-92 NSCLC = system: HOP-92 NSCLC
# NCI-H522 lung = system: NCI-H522 lung
# A549/ATCC NSCLC = system: A549/ATCC NSCLC
# 786-0 renal = system: 786-0 renal
# COLO 205 colon = system: COLO 205 colon
# DU-145 prostate = system: DU-145 prostate
# K-562 leukemia = system: K-562 leukemia
# MALME-3M melanoma = system: MALME-3M melanoma
# MDA-MB-231 breast = system: MDA-MB-231 breast
# RXF 393 renal = system: RXF 393 renal
# SF-268 CNS = system: SF-268 CNS
# SF-295 CNS = system: SF-295 CNS
# SF-539 CNS = system: SF-539 CNS
# UACC-257 melanoma = system: UACC-257 melanoma
# M14 melanoma = system: M14 melanoma
SMILES,growth (NCI-H23 lung),growth (NCI-H226 lung),growth (NCI-H322M lung),growth (HOP-62 NSCLC),growth (NCI-H460 lung),growth (HOP-92 NSCLC),growth (NCI-H522 lung),growth (A549/ATCC NSCLC),growth (786-0 renal),growth (COLO 205 colon),growth (DU-145 prostate),growth (K-562 leukemia),growth (MALME-3M melanoma),growth (MDA-MB-231 breast),growth (RXF 393 renal),growth (SF-268 CNS),growth (SF-295 CNS),growth (SF-539 CNS),growth (UACC-257 melanoma),growth (M14 melanoma)
Cc1nc(/N=C(\N)NC(=O)Nc2cccc([N+](=O)[O-])c2)sc1C,81.8%,90.5%,93.7%,83.3%,90.5%,84.1%,49.2%,89.1%,90.5%,90.6%,89.8%,14.3%,78.2%,98.8%,91.4%,92.9%,83.3%,78.4%,88.5%,57.1%
COc1ccc(S(=O)(=O)N2CCCCC2)cc1NC(=O)c1[nH]c(C)c2c1CCCCC2=O,26%,46.2%,31.8%,26%,34.8%,26.9%,7.18% (active),28.2%,32.3%,22.9%,61.5%,22%,45.2%,29.1%,3.54% (active),48.1%,23.9%,24.9%,32%,36%
CCN1CCC2(CC1)NC(=O)c1c(c3ccc(Cl)c(Cl)c3n1C)C2C#N (stereo not given),70%,72%,57%,62%,54.6%,40.5%,61.5%,52.1%,63.7%,-31.4% (active),72.7%,23.3%,-6.1% (active),60.5%,76.6%,51.4%,70.8%,52%,-5.12% (active),-38.5% (active)
O=C1Nc2c(ccc(Cl)c2Cl)/C1=C\c1cc(C(F)(F)F)cc(C(F)(F)F)c1,13.3%,24.5%,74.1%,20.2%,-18% (active),-22.6% (active),22.3%,26%,-11.2% (active),-74.9% (active),24.8%,0.912% (active),-55.5% (active),-17.4% (active),21.8%,9.57% (active),5.61% (active),-11.3% (active),25%,-18.2% (active)
Cc1ccc(NC(=O)/C=C/c2ccccc2)c(C(N)=O)c1,58.6%,68.2%,63.1%,88.2%,10.5%,62.9%,-8.74% (active),25.7%,60.7%,-21.2% (active),-8.15% (active),13.1%,96.6%,52.5%,-9.67% (active),43.3%,15.2%,0.356% (active),63.2%,27%
CC(C)C1=C[C@@]23CC[C@@H]4[C@](C)(CCC[C@@]4(C)C(=O)N4CCCNCC4)[C@H]2C[C@@H]1[C@H]1C(=O)CCC(=O)[C@H]13,96.4%,101%,106%,97.3%,104%,101%,91.5%,101%,104%,134%,114%,93.5%,99.9%,109%,104%,97.8%,93.7%,93.7%,106%,93%
C#CC(F)(F)[C@]1(O)CC[C@H]2[C@@H]3CCC4=CC(=O)CCC4=C3[C@@H](c3ccc(C(C)=O)cc3)C[C@@]21C,38.5%,93.3%,96.7%,74.4%,97.4%,-31.7% (active),-73% (active),73.4%,-41% (active),78.3%,86.4%,61.4%,-63.4% (active),60.6%,85.4%,36.3%,22.5%,-81.9% (active),89.8%,96.6%
O=C(N/N=C/c1c[nH]c2ccccc12)c1cc(-c2ccccc2)on1,93.6%,87.6%,82.9%,98.8%,98.1%,92.1%,75%,96.7%,97.9%,113%,100%,55.4%,94.8%,89.4%,97.8%,85.9%,98.2%,84.6%,102%,88.6%
Nc1n[nH]c2ccc([C@@H]3Nc4ccc5cn[nH]c5c4[C@H]4C5CCC(C5)[C@@H]34)cc12 (stereo not given in full),43.5%,37.9%,47.2%,48.3%,1.13% (active),104%,27.1%,24.4%,38.4%,-9.43% (active),18.3%,10.8%,51.7%,50.8%,-1.15% (active),42%,13.2%,-19.6% (active),72.6%,10.7%
NNCCc1ccc(NC(=O)CCCc2ccc(/C=C/C(=O)NO)cc2)cc1,64.9%,36%,64%,32.8%,62.8%,28.8%,16.6%,76.4%,71.3%,71.2%,72.6%,7.74% (active),39.4%,42.3%,63.6%,45.3%,77.7%,53.3%,51.7%,61.1%
COc1cccc(-c2nn(C(C)(C)C)cc2-c2ccnc(NCCCNS(=O)(=O)c3cccc4ccccc34)c2)c1,109%,109%,111%,103%,104%,104%,95.6%,104%,103%,115%,107%,104%,114%,106%,109%,108%,101%,113%,110%,101%
Cn1cc(-c2nonc2-c2cn(C)c3ccc(F)cc23)c2cc(F)ccc21,67.6%,51.3%,97.3%,45.6%,49.9%,66%,22%,47.9%,85.7%,62.4%,81.1%,12.6%,49.5%,82.3%,46.7%,71.3%,56.4%,66.1%,71.7%,31.4%
COc1ccc(C2CC(c3ccc4ccccc4c3)=NN2/C=C2\SC(=S)N(NC(=O)Cc3ccccc3Nc3c(Cl)cccc3Cl)C2=O)cc1 (stereo not given),40.5%,45.9%,42.8%,23.7%,9.42% (active),38.5%,-15.4% (active),23.6%,13.8%,55.6%,12.2%,10.6%,52.9%,41%,-8.96% (active),34.6%,14.1%,-16.9% (active),56.2%,-25.1% (active)
COc1ccc(C(=O)COc2ccc(/C=C3\COc4ccc(OC)cc4C3=O)cc2)cc1,77.6%,85.9%,96.1%,110%,104%,77.7%,70.1%,77.9%,90.5%,122%,107%,33.7%,90.2%,106%,21.7%,112%,144%,105%,29.2%,95%
C=CC(=O)Nc1cccc(Nc2nc(SC)nc(-c3cccc([N+](=O)[O-])c3)c2C#N)c1,44.8%,47.2%,74%,53.4%,40.4%,-19.6% (active),38.7%,7.62% (active),63.8%,20.3%,30%,46.5%,14.9%,52.2%,18.5%,74.8%,49.7%,76.6%,49%,45%
Cn1cc(C(=O)c2nc(-c3c[nH]c4ccccc34)no2)c2ccccc21,65.6%,57.3%,68.2%,78.9%,35.2%,63.8%,56.5%,73.7%,98.4%,56%,102%,37.9%,58.4%,69.8%,90.1%,92.1%,68.5%,91.7%,83.9%,64.5%

# Source: PubChem BioAssay (NCI)
